Reference: PMC11062922 (Nature Chemical Biology, 2023)
Where two headings read alike, the source gives them in different places.

Experiments:
Design in all cases: species or system human, MV4-11 + K-562 + COLO205 + SK-N-BE2 + OVCAR-8
[1] = system: MAPK10; settings: read-out: apparent Kd, n = 1
[2] = system: MAPK11; settings: read-out: apparent Kd, n = 1
[3] = system: MAPK14; settings: read-out: apparent Kd, n = 1
[4] = system: MAPK8; settings: read-out: apparent Kd, n = 1
[5] = system: MAPK9; settings: read-out: apparent Kd, n = 1
[6] = system: NLK; settings: read-out: apparent Kd, n = 1
[7] = system: PIP4K2C; settings: read-out: apparent Kd, n = 1
[8] = system: LIMK1; settings: read-out: apparent Kd; compound concentrations: 100 nM and 1000 nM (sheet 'Samples'), CATDS: 0.71485033586555802; n = 1
[9] = system: LIMK2; settings: read-out: apparent Kd; compound concentrations: 100 nM and 1000 nM (sheet 'Samples'), CATDS: 0.38445187661018698; n = 1
[10] = system: MAP2K1; settings: read-out: apparent Kd; compound concentrations:100 nM and 1000 nM (sheet 'Samples'); n = 1
[11] = system: MAP2K2; settings: read-out: apparent Kd; compound concentrations:100 nM and 1000 nM (sheet 'Samples'); n = 1
[12] = system: NQO1; settings: read-out: apparent Kd, n = 1
[13] = system: PIK3CB; settings: read-out: apparent Kd; compound concentrations:100 nM and 1000 nM (sheet 'Samples'); n = 1
[14] = system: PIK3CD; settings: read-out: apparent Kd; compound concentrations: 100 nM and 1000 nM (sheet 'Samples'), CATDS: 0.441724722045092; n = 1
[15] = system: MAPKAPK2; settings: read-out: apparent Kd, n = 1
[16] = system: MAP2K5; settings: read-out: apparent Kd; compound concentrations:100 nM and 1000 nM (sheet 'Samples'); n = 1
[17] = system: RIPK2; settings: read-out: apparent Kd; compound concentrations:100 nM and 1000 nM (sheet 'Samples'); n = 1
[18] = system: STK26; settings: read-out: apparent Kd; compound concentrations: 100 nM and 1000 nM (sheet 'Samples'), CATDS: 0.44700655759470098; n = 1
[19] = system: OPA1; settings: read-out: apparent Kd; compound concentrations:100 nM and 1000 nM (sheet 'Samples'); n = 1
[20] = system: PRKD1; settings: read-out: apparent Kd; compound concentrations:100 nM and 1000 nM (sheet 'Samples'); n = 1
[21] = system: NQO2; settings: read-out: apparent Kd; compound concentrations: 100 nM and 1000 nM (sheet 'Samples'), CATDS: 1; n = 1
[22] = compound concentrations:100 nM and 1000 nM (sheet 'Samples')

In the case of `CC(C)Nc1ncc2cc(Oc3ccc(F)cc3F)c(=O)n(C)c2n1.Cl` [RO3309180-001], the potency estimated from few doses [1, 22] is reported as 68.5 nM, the potency estimated from few doses [2, 22] is reported as 439 nM and the potency estimated from few doses [3, 22] is reported as 9.9 nM. It also gave a potency estimated from few doses [4, 22] of 1080 nM, a potency estimated from few doses [5, 22] of 369 nM and a potency estimated from few doses [6, 22] of 1490 nM. For the same molecule, the potency estimated from few doses [7, 22] was 2100 nM.
`CCCCN(Cc1ccccc1)C(=O)c1ccc(S(=O)(=O)Nc2ccccc2)cc1` [TH257] showed a potency estimated from few doses [8] of 578 nM and a potency estimated from few doses [9] of 2320 nM.
`Fc1ccc(Nc2nccc(-c3c(-c4ccc(Cl)cc4)nn4ncccc34)n2)cc1F` [GW829058X] gave a potency estimated from few doses ([1]; compound concentrations: 100 nM and 1000 nM (sheet 'Samples'), CATDS: 0.57984182911323701) of 726 nM and a potency estimated from few doses ([3]; compound concentrations: 100 nM and 1000 nM (sheet 'Samples'), CATDS: 0.43948476052302998) of 1280 nM.
Molecule `Cl.Cn1c(=O)c(Oc2ccc(F)cc2F)cc2cnc(NC(CO)CO)nc21` [RO3310123-001] has a potency estimated from few doses ([1]; compound concentrations: 100 nM and 1000 nM (sheet 'Samples'), CATDS: 0.34863308961168299) of 1500 nM and a potency estimated from few doses ([3]; compound concentrations: 100 nM and 1000 nM (sheet 'Samples'), CATDS: 0.88366158604644096) of 106 nM.
`Cc1c(Cn2c(C)nn3c(=O)cc(N4CCOC(C)C4)nc23)cccc1C(F)(F)F` (centres unmarked) [GSK2344444A] gave a potency estimated from few doses [10] of 2250 nM, a potency estimated from few doses [11] of 1810 nM and a potency estimated from few doses [12, 22] of 1560 nM. It also gave a potency estimated from few doses [13] of 13.4 nM and a potency estimated from few doses [14] of 20 nM.
Work on `N#CCn1c(=O)c(Oc2ccc(F)cc2F)cc2cnc(NC3CCOCC3)nc21` [RO5040027-000] yielded a potency estimated from few doses [1, 22] of 45.1 nM, a potency estimated from few doses [2, 22] of 146 nM and a potency estimated from few doses [3, 22] of 3.79 nM. The potency estimated from few doses [4, 22] was 523 nM, the potency estimated from few doses [5, 22] was 146 nM and the potency estimated from few doses [15, 22] was 3.65 nM.
`CC(C)(O)Cn1c(=O)c(Oc2ccc(F)cc2F)cc2cnc(NC3CCOCC3)nc21` [RO5036558-000] showed a potency estimated from few doses ([1]; compound concentrations: 100 nM and 1000 nM (sheet 'Samples'), CATDS: 0.17874550909650799) of 71.4 nM, a potency estimated from few doses ([2]; compound concentrations: 100 nM and 1000 nM (sheet 'Samples'), CATDS: 7.7724815915961296E-2) of 1370 nM and a potency estimated from few doses ([3]; compound concentrations: 100 nM and 1000 nM (sheet 'Samples'), CATDS: 0.32550592526208599) of 24.8 nM. The potency estimated from few doses ([4]; compound concentrations: 100 nM and 1000 nM (sheet 'Samples'), CATDS: 9.0808472598726403E-2) was 578 nM, the potency estimated from few doses ([5]; compound concentrations: 100 nM and 1000 nM (sheet 'Samples'), CATDS: 0.14012416738293099) was 127 nM and the potency estimated from few doses ([15]; compound concentrations: 100 nM and 1000 nM (sheet 'Samples'), CATDS: 0.240899887861172) was 40.4 nM. It also gave a potency estimated from few doses ([6]; compound concentrations: 100 nM and 1000 nM (sheet 'Samples'), CATDS: 0.137200771005723) of 134 nM and a potency estimated from few doses ([7]; compound concentrations: 100 nM and 1000 nM (sheet 'Samples'), CATDS: 7.7645763885448402E-2) of 1380 nM.
`CN(C)c1cc2c(Nc3ccc4c(cnn4Cc4ccccc4)c3)ncnc2cn1` [GW282974X] gave a potency estimated from few doses [16] of 1470 nM and a potency estimated from few doses [17] of 989 nM.
With `CN1CCN(CC#Cc2cccc(C(=O)c3cnn(-c4ccc(F)cc4)c3N)c2)CC1.Cl` [RO1154309-001] the potency estimated from few doses ([2]; compound concentrations: 100 nM and 1000 nM (sheet 'Samples'), CATDS: 0.56724832291410499) was 811 nM and the potency estimated from few doses [18] was 1310 nM.
`Cl.Nc1c(C(=O)c2cccc(-c3cccnc3)c2)cnn1-c1ccc(F)cc1F` [RO1164194-001] gave a potency estimated from few doses ([2]; compound concentrations: 100 nM and 1000 nM (sheet 'Samples'), CATDS: 0.82795584306013303) of 112 nM and a potency estimated from few doses ([3]; compound concentrations: 100 nM and 1000 nM (sheet 'Samples'), CATDS: 0.35813974934326798) of 968 nM.
With `Cc1ccc(NC(=O)c2ccnc(N3CCCCC3)c2)cc1-c1ccc(C(=O)NCC2CC2)cc1` [GW775610X] the potency estimated from few doses [2, 22] was 309 nM, the potency estimated from few doses [3, 22] was 199 nM and the potency estimated from few doses [15, 22] was 107 nM.
Work on `C[C@@H](CS(C)(=O)=O)Nc1ncc2cc(Oc3ccc(F)cc3F)c(=O)n(C)c2n1` [RO5044198-000] yielded a potency estimated from few doses ([3]; compound concentrations: 100 nM and 1000 nM (sheet 'Samples'), CATDS: 0.48313667011563999) of 88.4 nM, a potency estimated from few doses ([15]; compound concentrations: 100 nM and 1000 nM (sheet 'Samples'), CATDS: 0.45912582310815703) of 97.4 nM and a potency estimated from few doses ([12]; compound concentrations: 100 nM and 1000 nM (sheet 'Samples'), CATDS: 0.21043150555446399) of 1410 nM.
`FC(F)(F)c1ccc(-c2nn3ncccc3c2-c2ccnc(Nc3cccc(C(F)(F)F)c3)n2)cc1` [GW828205X] showed a potency estimated from few doses [19] of 1630 nM and a potency estimated from few doses [20] of 1820 nM.
In the case of `COc1cc(Nc2nccc(N3CCC(NC(=O)c4cc5ccccc5s4)C3)n2)cc(OC)c1OC` (centres unmarked) [GSK1379760A], the potency estimated from few doses [21] is reported as 1030 nM.
